The test system of the experiment is Escherichia coli ATCC BAA-2469. Kind of experiment: percent growth inhibition of drug + antibiotic vs DMSO control; higher = more growth inhibition. The protocol: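 Prestwick drugs tested at 20 uM and 7 uM with an antibiotic at 0.125x MIC (16 mg/L when MIC >128 mg/L) against E. coli ATCC BAA-2469 (NDM-1) in CAMHB, 384-well plates, duplicate runs. Percent growth inhibition was computed from OD600 (24 h minus 0 h) relative to DMSO wells. Drug + DMSO-only wells are also given. […]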

[1] abbreviates: antibiotic (0.125x MIC): ciprofloxacin, 7 µM.
Setting [2] is: antibiotic (0.125x MIC): ciprofloxacin, 20 µM.
Where [3] appears, read: antibiotic (0.125x MIC): meropenem, 7 µM.
Where [4] appears, read: antibiotic (0.125x MIC): meropenem, 20 µM.
[5] abbreviates: antibiotic (0.125x MIC): gentamicin, 7 µM.
[6] abbreviates: antibiotic (0.125x MIC): gentamicin, 20 µM.

Where a name gives a salt, the structure may show the parent alone. ± gives the standard deviation of the averaged measurements.

With `Nc1ncn(C2OC(CO)C(O)C2O)c(=O)n1` (centres undefined) [Azacytidine-5], the percent growth inhibition came to 99.1 ± 2.6% under setting [1] and 101 ± 3% under setting [2].
For `CC(=O)OC[C@H]1O[C@@H]([S-])[C@H](OC(C)=O)[C@@H](OC(C)=O)[C@@H]1OC(C)=O.CCP(CC)CC.[Au+]` [Auranofin], the percent growth inhibition was 9.1 ± 0.77% under setting [1], 19.5 ± 6.6% under setting [2], 7.8 ± 5.3% under setting [3] and 19.3 ± 14% under setting [4].
`Oc1c(I)cc(Cl)c2cccnc12` [Clioquinol]: the percent growth inhibition came to 7.92 ± 1.7% under setting [1]; 61.08 ± 0.34% under setting [2]; 12.9 ± 5.2% under setting [5]; 88.9 ± 10% under setting [6]; 7.81 ± 2.7% under setting [3].
Turning to `COC(=O)N/N=C/c1c[n+]([O-])c2ccccc2[n+]1[O-]` [Carbadox], the percent growth inhibition runs as follows: under setting [1], 35.21 ± 0.15%; under setting [2], 68.9 ± 6.1%; under setting [5], 46.5 ± 17%; under setting [6], 85 ± 3.9%; under setting [3], 39.9 ± 16%; under setting [4], 78.3 ± 7.7%.
With `C[C@H]1[C@H](NC(=O)/C(=N\OC(C)(C)C(=O)O)c2csc(N)n2)C(=O)N1S(=O)(=O)O` [Aztreonam], the percent growth inhibition under setting [1] was found to be 0.0872 ± 14%, the percent growth inhibition under setting [5] came out at 24.6 ± 5.5%, the percent growth inhibition under setting [6] is 81.2 ± 19% and the percent growth inhibition under setting [3] stood at 14.9 ± 16%.
For `CS(=O)(=O)c1ccc([C@@H](O)[C@@H](CF)NC(=O)C(Cl)Cl)cc1` [Florfenicol], the percent growth inhibition runs as follows: under setting [1], 35.4 ± 4.7%; under setting [2], 88.8 ± 2.8%.
Take `CN(C)c1ccc(O)c2c1C[C@H]1C[C@H]3[C@H](N(C)C)C(O)=C(C(N)=O)C(=O)[C@@]3(O)C(O)=C1C2=O` [Minocycline hydrochloride]: the percent growth inhibition under setting [1] came to 36.9 ± 6.3%, the percent growth inhibition under setting [2] was 101 ± 3.3%, the percent growth inhibition under setting [5] stood at 38.6 ± 5.5% and the percent growth inhibition under setting [6] came to 84.6 ± 15%.
Take `CO[C@H]1/C=C/O[C@@]2(C)Oc3c(C)c(O)c4c(O)c(c(/C=N/N5CCN(C)CC5)c(O)c4c3C2=O)NC(=O)/C(C)=C\C=C\[C@H](C)[C@H](O)[C@@H](C)[C@@H](O)[C@@H](C)[C@H](OC(C)=O)[C@@H]1C` [Rifampicin]: the percent growth inhibition is 13.5 ± 3.6% under setting [1] and 101 ± 2.1% under setting [2].
With `N=C(NCCCCCCNC(=N)NC(=N)Nc1ccc(Cl)cc1)NC(=N)Nc1ccc(Cl)cc1` [Chlorhexidine], the percent growth inhibition amounted to 103 ± 3.8% under setting [2], 112 ± 19% under setting [6] and 99.2 ± 1.6% under setting [4].
Turning to `Cc1cc(/C=C/c2ccc3cc(N(C)C)ccc3[n+]2C)c(C)n1-c1ccccc1` [Pyrvinium pamoate], the percent growth inhibition is, setting by setting: under setting [5], 13.6 ± 14%; under setting [3], 11.6 ± 17%; under setting [4], 18 ± 14%.
Consider `Cc1c(N(C)C)c(=O)n(-c2ccccc2)n1C` [Amidopyrine], for which, under setting [5], the percent growth inhibition is 0.636 ± 5.5%.
Same read-out and setting: to `CCCCNc1c(C(=O)OCC)c(C)nc2c1cnn2CC` [Tracazolate hydrochloride] belongs 0.683 ± 0.77%; to `COc1cc(C(=O)NCc2ccc(OCCN(C)C)cc2)cc(OC)c1OC` [Trimethobenzamide hydrochloride], 0.833 ± 1.4%.
Take `CC1CS(=O)(=O)CCN1/N=C/c1ccc([N+](=O)[O-])o1` (centres undefined) [Nifurtimox]: the percent growth inhibition under setting [6] turned out to be 2.95 ± 0.97%.

(Values after the supplement of paper PMC6658780.)
